# Target: T1, Tyrosyl-tRNA synthetase, putative (Trypanosoma cruzi (strain CL Brener)) (UniProt Q4DSP6)
# T1 sequence (whole entry): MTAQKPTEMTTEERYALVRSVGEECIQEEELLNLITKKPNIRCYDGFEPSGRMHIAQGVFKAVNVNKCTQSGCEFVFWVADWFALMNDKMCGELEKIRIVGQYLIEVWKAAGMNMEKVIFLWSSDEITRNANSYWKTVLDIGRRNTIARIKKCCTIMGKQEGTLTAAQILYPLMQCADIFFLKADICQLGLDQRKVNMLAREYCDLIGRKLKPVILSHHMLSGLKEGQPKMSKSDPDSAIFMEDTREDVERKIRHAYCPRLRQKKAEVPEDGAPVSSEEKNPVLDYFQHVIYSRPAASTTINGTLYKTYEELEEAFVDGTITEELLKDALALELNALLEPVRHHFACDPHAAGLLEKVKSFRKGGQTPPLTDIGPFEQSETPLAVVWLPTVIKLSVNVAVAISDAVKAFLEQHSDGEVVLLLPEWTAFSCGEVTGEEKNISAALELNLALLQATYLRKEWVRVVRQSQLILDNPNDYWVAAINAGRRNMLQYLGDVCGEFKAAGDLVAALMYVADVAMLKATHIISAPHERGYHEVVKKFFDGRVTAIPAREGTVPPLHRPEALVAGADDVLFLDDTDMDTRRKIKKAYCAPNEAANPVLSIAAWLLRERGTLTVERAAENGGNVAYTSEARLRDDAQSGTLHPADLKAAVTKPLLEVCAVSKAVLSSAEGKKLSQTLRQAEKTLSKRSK
# Test: Trypanosoma cruzi tyrosyl tRNA synthetase (TcYRS) SOP
# Assay type: functional
# Design: scale not given: direction of the effect not stated beside the values
# Conditions: 30 µM
row,SMILES,Percent Effect
1,COc1c(CNC2CCc3cc(F)ccc32)c(C)nn1C (stereo not given),9.41%
2,Cc1ccc(NC2CCN(C(=O)c3cc(C(N)=O)cs3)CC2)nn1,5.13%
3,COC[C@@H]1CC[C@H]2[C@H](CCN2S(=O)(=O)c2ccc(OC)cc2)O1,5.13%
4,NC(=O)CN1CCC(C(=O)N2CCCC(OCc3cccnc3)C2)CC1 (stereo not given),14.6%
5,Cc1ccc(F)cc1C(=O)N1C[C@@H](CN2CCOCC2)[C@@H](CO)C1,9.76%
6,CC(C)N1CCO[C@H]2CN(C(=O)c3ccc(N(C)C)cc3)C[C@H]21,12.8%
7,O=C(c1cc(C2CC2)on1)N1CCCC(n2cncn2)C1 (stereo not given),22.9%
8,CC(Cn1cccn1)NC(=O)N1CCN(Cc2cccs2)CC1 (stereo not given),12.8%
9,Cc1nc(-c2ccc(C(=O)O)cc2)cc(C2CCN(C(C)C)C2)n1 (stereo not given),15%
10,O=C(Nc1nnc(C2CC2)s1)NC1CCN(Cc2ccccc2)C1 (stereo not given),10.8%
11,Cc1cc(C(=O)NCc2ccnc(N3CCN(C)CC3)c2)c(C)s1,20.5%
12,CC(Cn1cccn1)NC(=O)NCc1cccnc1OC1CCCC1 (stereo not given),10.3%
13,Cn1ccc(CN2CCC(NC(=O)Cc3ccccc3)CC2)cc1=O,13.2%
14,CN(C)CC(=O)N1CCC2(CCN(Cc3ccccn3)C2=O)C1 (stereo not given),7.69%
15,CC(C)n1ccnc1C1CCN(C(=O)c2ccccc2)CC1,19.5%
16,Cc1nccn1-c1cccc(C2CCCN2S(=O)(=O)N(C)C)n1 (stereo not given),15%
17,O=C(c1ccccn1)N1CCN(c2ccc(-c3cccnc3)nn2)CC1,10%
18,Cc1ccccc1-c1cc(C(=O)NCCN2CCCS2(=O)=O)[nH]n1,20.5%
19,Cc1cc2cc(C(=O)N3CC[C@H](O)[C@]4(CCCO4)C3)ccc2o1,12.5%
20,CC(C)n1[nH]c(=O)c2c1NC(=O)CC2c1ccc2ncccc2c1 (stereo not given),9.76%
21,O=C(C1CCC1)N1CCn2c(COc3ncccn3)nnc2C1,5.13%

# Target: Chromo domain-containing protein 1 (Saccharomyces cerevisiae (strain ATCC 204508 / S288c) (Baker's yeast)) (UniProt P32657)
# Test: ScCHD-1 Enzyme Inhibition Assay; further: in the data most compounds retested in dose-response had high values
# Assay type: functional
# Design: scale not given: direction of the effect not stated beside the values
# Conditions: 30 µM
# Chromo domain-containing protein 1 (Saccharomyces cerevisiae (strain ATCC 204508 / S288c) (Baker's yeast)), sequence (P32657 whole entry, the tested form may be a part): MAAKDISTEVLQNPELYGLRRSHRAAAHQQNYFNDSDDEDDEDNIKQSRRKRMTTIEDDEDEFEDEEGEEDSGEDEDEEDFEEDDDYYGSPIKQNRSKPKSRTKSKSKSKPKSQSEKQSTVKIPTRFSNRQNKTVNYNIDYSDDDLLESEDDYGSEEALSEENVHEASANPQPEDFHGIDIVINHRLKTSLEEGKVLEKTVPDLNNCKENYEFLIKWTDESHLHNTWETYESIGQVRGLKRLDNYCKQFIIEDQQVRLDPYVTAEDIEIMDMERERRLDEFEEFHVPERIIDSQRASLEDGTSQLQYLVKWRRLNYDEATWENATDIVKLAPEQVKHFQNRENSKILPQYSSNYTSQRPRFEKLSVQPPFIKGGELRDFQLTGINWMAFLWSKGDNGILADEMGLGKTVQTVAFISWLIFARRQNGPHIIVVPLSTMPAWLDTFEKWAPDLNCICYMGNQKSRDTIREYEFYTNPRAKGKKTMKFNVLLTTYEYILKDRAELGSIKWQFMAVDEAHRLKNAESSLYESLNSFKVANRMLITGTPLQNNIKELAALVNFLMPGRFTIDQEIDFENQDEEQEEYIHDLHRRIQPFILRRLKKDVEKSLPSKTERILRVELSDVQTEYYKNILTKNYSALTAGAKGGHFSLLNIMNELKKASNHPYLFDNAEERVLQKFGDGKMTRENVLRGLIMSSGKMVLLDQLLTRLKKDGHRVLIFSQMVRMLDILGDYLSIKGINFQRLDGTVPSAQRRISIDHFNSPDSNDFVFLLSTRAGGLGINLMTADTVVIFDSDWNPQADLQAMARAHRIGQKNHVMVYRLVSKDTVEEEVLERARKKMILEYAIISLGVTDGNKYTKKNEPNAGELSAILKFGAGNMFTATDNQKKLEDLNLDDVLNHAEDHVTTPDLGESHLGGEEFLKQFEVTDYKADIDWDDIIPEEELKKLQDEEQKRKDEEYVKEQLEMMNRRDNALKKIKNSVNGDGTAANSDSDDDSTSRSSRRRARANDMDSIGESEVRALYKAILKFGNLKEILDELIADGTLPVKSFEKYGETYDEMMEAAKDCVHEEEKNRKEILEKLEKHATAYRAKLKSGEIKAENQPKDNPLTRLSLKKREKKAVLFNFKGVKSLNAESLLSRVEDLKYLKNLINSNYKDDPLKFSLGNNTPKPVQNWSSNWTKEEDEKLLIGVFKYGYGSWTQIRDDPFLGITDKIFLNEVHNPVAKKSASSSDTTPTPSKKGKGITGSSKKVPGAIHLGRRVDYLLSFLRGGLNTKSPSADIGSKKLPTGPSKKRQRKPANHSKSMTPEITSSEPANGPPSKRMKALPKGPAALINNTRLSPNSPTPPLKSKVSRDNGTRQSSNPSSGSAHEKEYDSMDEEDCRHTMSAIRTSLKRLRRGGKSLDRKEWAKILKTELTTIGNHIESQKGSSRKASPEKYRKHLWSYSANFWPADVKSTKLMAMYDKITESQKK
row,SMILES,Percent Effect
1,Cc1nc[nH]c1CN1CCN(C(=O)c2cccs2)[C@H]2CS(=O)(=O)C[C@H]21,-2.09%
2,Cc1ccc(CCC(=O)N2CCCC(n3cncn3)C2)c(C)c1 (stereo not given),1.81%
3,Cc1cc(-c2nn(C)c(Cl)c2CN2CCOCC2CC(=O)O)no1 (stereo not given),-0.504%
4,CCc1nc(CN2CCCN(C(=O)c3cn[nH]c3CC)CC2)cs1,-6.17%
5,CCC(=O)N1CCC(Cc2nccnc2Nc2ccccn2)CC1,-20%
6,Cn1cc(NC(=O)N2CCC(NS(C)(=O)=O)CC2)ccc1=O,-0.842%
7,CC(C)CC(=O)N1C[C@@H]2CCN(c3ncccn3)C[C@@H]2C1,-10.7%
8,CN(Cc1ccc2c(c1)OCCO2)C(=O)Cn1ccccc1=O,-7.25%
9,Cc1ccc(N2CCC3(CCCN(C(=O)c4cccnc4)C3)C2)nn1 (stereo not given),0.442%
10,O=C(c1cc[nH]n1)N1CCCC(c2cccc(-n3ccnc3)n2)C1 (stereo not given),-21.6%
11,COC(=O)C1CCN(C(=O)c2ccc(N(C)S(C)(=O)=O)c(C)c2)CC1,3.29%
12,CC(=O)N(Cc1ncc(C)o1)C1CCN(CCCc2cnn(C)c2)C1 (stereo not given),-12.6%
13,O=C(c1ccc(F)cc1Cl)N1CCC(Nc2cccnn2)CC1,-15.5%
14,Cc1cc(CNc2cc(Cl)ccc2OCCS(C)(=O)=O)no1,0.127%
15,CN1[C@H](Cn2cccn2)C[C@@H]2CN(C(=O)Cc3cccs3)CC[C@@H]21,-10.4%
16,Cc1cccc(CN2C[C@@H]3COC[C@]3(CNC(=O)c3ccsc3)C2)n1,108%
17,COc1ccc(C2CC(=O)Nc3c2nc2n3CCCC2)cc1OC (stereo not given),-4.25%
18,CN(C)CCN1CCC2(CCN(C(=O)c3ccc(F)cc3)CC2)C1=O,-6.97%
19,COc1c(CNC2CCc3cc(F)ccc32)c(C)nn1C (stereo not given),-0.439%
20,Cc1ccc(NC2CCN(C(=O)c3cc(C(N)=O)cs3)CC2)nn1,-4.07%

row,SMILES,Percent Effect
1,COC[C@@H]1CC[C@H]2[C@H](CCN2S(=O)(=O)c2ccc(OC)cc2)O1,1.57%
2,NC(=O)CN1CCC(C(=O)N2CCCC(OCc3cccnc3)C2)CC1 (stereo not given),1.71%
3,Cc1ccc(F)cc1C(=O)N1C[C@@H](CN2CCOCC2)[C@@H](CO)C1,-3.39%
4,CC(C)N1CCO[C@H]2CN(C(=O)c3ccc(N(C)C)cc3)C[C@H]21,-3.55%
5,O=C(c1cc(C2CC2)on1)N1CCCC(n2cncn2)C1 (stereo not given),30.2%
6,CC(Cn1cccn1)NC(=O)N1CCN(Cc2cccs2)CC1 (stereo not given),71.3%
7,Cc1nc(-c2ccc(C(=O)O)cc2)cc(C2CCN(C(C)C)C2)n1 (stereo not given),-22.5%
8,O=C(Nc1nnc(C2CC2)s1)NC1CCN(Cc2ccccc2)C1 (stereo not given),-0.956%
9,Cc1cc(C(=O)NCc2ccnc(N3CCN(C)CC3)c2)c(C)s1,-3.48%
10,CC(Cn1cccn1)NC(=O)NCc1cccnc1OC1CCCC1 (stereo not given),-8.77%
11,Cn1ccc(CN2CCC(NC(=O)Cc3ccccc3)CC2)cc1=O,-3.86%
12,CN(C)CC(=O)N1CCC2(CCN(Cc3ccccn3)C2=O)C1 (stereo not given),-2.1%
13,CC(C)n1ccnc1C1CCN(C(=O)c2ccccc2)CC1,-5%
14,Cc1nccn1-c1cccc(C2CCCN2S(=O)(=O)N(C)C)n1 (stereo not given),-24.5%
15,O=C(c1ccccn1)N1CCN(c2ccc(-c3cccnc3)nn2)CC1,-7.95%
16,Cc1ccccc1-c1cc(C(=O)NCCN2CCCS2(=O)=O)[nH]n1,-1.78%
17,Cc1cc2cc(C(=O)N3CC[C@H](O)[C@]4(CCCO4)C3)ccc2o1,-20.9%
18,CC(C)n1[nH]c(=O)c2c1NC(=O)CC2c1ccc2ncccc2c1 (stereo not given),2.28%
19,O=C(C1CCC1)N1CCn2c(COc3ncccn3)nnc2C1,-2.55%
